Assay results published in PubChem BioAssay AID1460 (National Center for Advancing Translational Sciences (NCATS), 2008).
The whole screen tested about 270,000 compounds, of which about 5,800 (2.1%) were called active. Not shown: some 16% with an inconclusive outcome. The call rests on the fitted dose curve; in most records, active means well fitted inhibition curve with a large enough effect; inconclusive means small, poorly fitted or top-dose-only effect; inactive means flat fitted curve, though single readings scatter. The full list was thinned out, with actives kept by preference.

These molecules were tested against Microtubule-associated protein tau (Homo sapiens) (UniProt P10636) (assay: qHTS for Inhibitors of Tau Fibril Formation, Thioflavin T Binding). Details: recombinant tau K18 P301L, heparin-induced fibrillization, ThT fluorescence; series mostly up to 57.4 µM; activity, negative = inhibition: at the top concentration.
In short: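 Using a mix of unlabeled (15 uM) and Alexa 594-labeled (0.24 uM) tau K18 P301L, heparin-triggered fibrillization over 6 hr at 37 C was scored by ThT fluorescence.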
Further: nearly all actives have a fitted effect of over 55% in size.
On the % scale 0 is the no-effect control and ±100 the full control effect; potency means the concentration at half of the fitted maximal effect.

Sequence of Microtubule-associated protein tau (Homo sapiens) (P10636 561-689 P618L limits assumed): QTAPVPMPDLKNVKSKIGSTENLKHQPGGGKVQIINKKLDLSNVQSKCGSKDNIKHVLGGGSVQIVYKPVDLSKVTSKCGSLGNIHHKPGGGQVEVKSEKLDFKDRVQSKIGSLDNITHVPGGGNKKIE

| Compound | activity, negative = inhibition | Potency |
| --- | --- | --- |
| COc1ccccc1NC(=O)C1=C(C)Nc2nc(SCC(=O)c3ccc(C)cc3)nn2C1c1ccccc1C (stereo not drawn) | 14.7% (inactive) | – |
| CC(=O)c1cc(-c2ccccc2)[nH]c1N1CCCC1 | – | 14.1 µM (active) |
| Cc1cc(/C=N/NC(=O)c2cccnc2)c(C)n1CC(C)C | -11.4% (inactive) | – |
| CCOC(=O)c1c(S(=O)(=O)N2CCCC(C(=O)NCc3cccc(C)c3)C2)c(C)n(C)c1C (stereo not drawn) | 12% (inactive) | – |
| COc1ccc(Cn2ccc3nc(C)c(C(=O)Nc4ccc(C)c(F)c4)cc3c2=O)cc1 | -2.05% (inactive) | – |
| CCCOc1ccc(Cn2c(O)cc(=O)[nH]c2=O)cc1 | – | 25.1 µM (active) |
| Cc1ccc(-c2csc(NC(=O)c3cnccn3)n2)cc1C | -7.61% (inactive) | – |
| Cc1[nH]n(-c2ccc(Cl)cc2)c(=O)c1/C=N/n1c(C)nc2ccccc2c1=O | -19.5% (inactive) | – |
| CCOc1ccc(OCC)c(NC(=O)CN(c2ccc(C)cc2)S(=O)(=O)c2c(C)n[nH]c2C)c1 | -14.9% (inactive) | – |
| Nc1ncc(S(=O)(=O)Nc2ccc(OC(F)(F)F)cc2)cn1 | -1.64% (inactive) | – |
| N#C/C(=C\c1ccccc1C(F)(F)F)C(=O)Nc1ccccc1F | -2.13% (inactive) | – |
| O=[N+]([O-])c1ccc(N2CCN(S(=O)(=O)c3ccc4ccccc4c3)CC2)cc1NCc1ccco1 | -9.48% (inactive) | – |
| COc1ccccc1OCC(=O)Nc1nnc2n1CCS2 | -8.04% (inactive) | – |
| Cc1ccc(CNC(=O)CCC(=O)N2Cc3ccccc3Oc3ncccc32)cc1 | 10.7% (inactive) | – |
| CSc1nc(Nc2ccc(F)cc2)cc(-c2ccccc2)n1 | 1.92% (inactive) | – |
| CC1=C(c2ccc(C)c(C)c2)S(=O)(=O)NC1=NCc1ccccc1Cl | -5.79% (inactive) | – |
| CCOc1ccc(/C(O)=C2\C(=O)C(=O)N(c3ccc(OC)cc3)C2c2ccccc2[N+](=O)[O-])cc1 (stereo not drawn) | – | 5.01 µM (active) |
| S=C(c1ccc(-c2ccccc2)o1)N1CCCCC1 | – | 15.8 µM (active) |
| CN(C)c1ccc(/C=N/NC(=O)c2ccc(Cn3cc(Br)cn3)o2)cc1 | – | 12.6 µM (active) |
| CC(C)NC(=O)C(=O)N/N=C/c1ccco1 | -18.5% (inactive) | – |
| Cc1[nH]c2ccccc2c1SCC(=O)Nc1nccs1 | -6.38% (inactive) | – |
| COc1cc(C(=O)NCCS(=O)(=O)N2CCN(c3ccccc3)CC2)cc(OC)c1OC | 3.32% (inactive) | – |

| Compound | activity, negative = inhibition | Potency |
| --- | --- | --- |
| CCc1nc2onc(C)c2c(=O)n1CC(=O)O | 3.12% (inactive) | – |
| O=C(Nc1ccc(F)cc1F)c1ccc2c(=O)n3c(nc2c1)CCCCC3 | -11.2% (inactive) | – |
| Cc1c(Cl)cccc1-c1ccc(CNCCCSc2nnnn2C)o1 | -6.19% (inactive) | – |
| COc1cc(NC(=O)CSc2nc3nc(C)c(Cc4ccc(C)cc4)c(C)n3n2)cc(OC)c1OC | 4.12% (inactive) | – |
| CCC(=O)Nc1ccccc1-c1nc2ccccc2n(CC(=O)Nc2ccc(C)c(C)c2)c1=O | -4.76% (inactive) | – |
| Cc1c(CCNC(=O)c2ccc(C(F)(F)F)cc2)sc2nc(-c3ccc(F)cc3)nn12 | 2.81% (inactive) | – |
| Cc1ccc(-n2c(C)cc(/C=N/Nc3ccc([N+](=O)[O-])cn3)c2C)c(C)c1 | – | 3.98 µM (active) |
| Cc1cn(C)c(CC(=O)NCc2ccc(Cl)cc2)c1C(=O)O | -5.43% (inactive) | – |
| O=C(NCc1ccccc1Cl)c1cccn1-c1nnc(N2CCCCC2)s1 | -3.55% (inactive) | – |
| O=C1N/C(=C/c2cccs2)C(=O)N1Cc1ccc(F)cc1 | 4.61% (inactive) | – |
| CCCCN(CC)CCCNC(=O)c1nn(C)c2c1CSc1ccccc1-2 | -0.916% (inactive) | – |
| Cc1ccc(NC(=O)c2c(NC(=O)CCC(=O)O)sc3c2CCCCC3)cc1 | – | 25.1 µM (active) |
| O=C(COc1ccc(Cl)cc1)Nc1ccccc1OCc1cc(=O)n2ccccc2n1 | -6.08% (inactive) | – |
| C/C(CC1CC(C)(C)OC1=O)=N/Nc1nc(-c2ccccc2)cs1 (stereo not drawn) | – | 25.1 µM (active) |
| O=C(NN=C1CCC(=NNC(=O)c2cccnc2)CC1)c1cccnc1 | – | 39.8 µM (active) |
| Cc1ccc(CNS(=O)(=O)c2ccc(-c3cc(C(F)(F)F)on3)s2)cc1 | 13.6% (inactive) | – |
| COC(=O)C1=C(C)N(c2ccc(Br)cc2)C(=O)/C1=C\c1ccco1 | 3.15% (inactive) | – |
| Cc1ccc(C)c(NC(CC(=O)c2ccccc2)C(=O)OCC(=O)c2cccs2)c1 (stereo not drawn) | -13.7% (inactive) | – |
| CC(CC(=O)N1CCN(c2ccccc2)CC1)c1ccccc1 (stereo not drawn) | -1.05% (inactive) | – |
| Cc1ccc(C(=O)COC(=O)CCCC(=O)NC2CCCCC2)cc1[N+](=O)[O-] | -0.262% (inactive) | – |
| Cc1cc(OC(C)C(=O)Nc2sc3c(c2C(N)=O)CCCC3)ccc1Cl (stereo not drawn) | -10.9% (inactive) | – |
